# Source: PubChem BioAssay (NCI)
# This is part of a sample that, as a whole, favours compounds with a hit. Of some 83,000 tested, about 20% had one in any assay.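 A percent growth of 40 corresponds to 60% growth inhibition; 0 means no net growth; -100 means all cells died. Active threshold: below 10.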 Values without a mark were called inactive. Active and inactive are the calls of the source.
# Tested on: TK-10 renal
# Assay: NCI-60 one-dose screen, 48 h (100 = growth as untreated, 0 = no growth, -100 = all killed)
# Conditions: 10 µM unless noted
row,Compound,growth
1,O=c1cc(-c2ccccc2)[nH]c2ncc(-c3ccc(F)cc3)n12,105%
2,N#Cc1cccc(C2C3=C(COC3=O)N(CCO)c3cc4c(cc32)OCO4)c1 (configuration not stated),50%
3,COC(=O)c1nc(-c2ccccc2)oc1S(=O)(=O)NCC(c1ccc(Cl)cc1)N1CCOCC1 (configuration not stated),62.3%
4,CC1(C)CC[C@]2(C(=O)N[C@H](CO)Cc3ccccc3)CC[C@]3(C)C(=CC[C@@H]4[C@@]5(C)CCCNC(C)(C)[C@@H]5CC[C@]43C)[C@@H]2C1,95.5%
5,COc1ccc(C(=O)Cn2c(C(=O)c3ccc(OC)cc3)nc3ccccc32)cc1,51.5%
6,COc1ccc(C2=CC(c3cc(OC)c(OC)c(OC)c3)n3ncnc3N2)cc1 (configuration not stated),62%
7,COc1ccc(C(=O)Cn2c(C(=O)c3ccc(Cl)cc3)nc3ccccc32)cc1,99.6%

# Tested on: ACHN renal
# Assay: as above
# Conditions: 10 µM unless noted
row,Compound,growth
1,CCCCCN(CCCCC)CC(O)c1cc(C)c2ccc3cc(C(C)C)ccc3c2c1 (configuration not stated),-77.8% (active)
2,CN(Cc1ccccc1)c1nc(Cl)c(C2CC(c3ccccc3)=NN2c2ccccc2)s1 (configuration not stated),102%
3,COC(=O)c1ccc(NC(=O)Nc2ccc(C(=O)OC)cc2)cc1,104%
4,C=C1C(=O)O[C@H]2[C@H]1CC/C(COC(=O)NCc1ccc(Cn3c(=O)sn(-c4ccc(C#N)cc4)c3=O)cc1)=C\CC[C@@]1(C)O[C@@H]21,79.5%
5,NS(=O)(=O)c1ccc(-c2cc(-c3nnc(SCC(=O)Nc4ccc(C(=O)/C=C/c5ccc(Cl)cc5)cc4)n3-c3ccccc3)c3ccccc3n2)cc1,106%
6,CO[C@H](C(=O)[C@@H](O)[C@@H](C)O)[C@@H]1Cc2cc3cc(O[C@H]4C[C@@H](O[C@H]5C[C@@H](O)[C@H](O)C(C)O5)[C@H](O)C(C)(O)O4)cc(O)c3c(O)c2C(=O)[C@H]1O[C@H]1C[C@@H](O[C@H]2C[C@@H](O[C@H]3C[C@@H](OC)[C@H](O)C(C)O3)[C@@H](O)C(C)O2)[C@H](O)C(C)O1 (some centres not stated),25.9%
7,COc1ccc(/C=C(/C(=O)n2cnnn2)c2cc(OC)c(OC)c(OC)c2)cc1,48%
8,COc1cccc(/C=N/NC(=O)c2ccccc2N2CCCC2)c1O,31.1%
9,CN1CCN(c2ccc(NC(=O)c3cncnc3Nc3ccc(OCc4cccc(F)c4)c(Cl)c3)cc2)CC1,89.3%
10,C=C1C(=O)O[C@H]2[C@H]1CC/C(CNC(=O)c1c[nH]c3ccc(F)cc13)=C\CC[C@@]1(C)O[C@@H]21,-18% (active)
11,Cc1ncc(C(=O)Nc2ccc(CN3CCN(C)CC3)c(C(F)(F)F)c2)cc1C#Cc1cnc(N)c2ncccc12,0.608% (active)
12,CCNC(=O)Oc1ccc(/C(=C(/CC)Cc2ccccc2)c2ccc(OCCN3CCCC3)cc2)cc1,95.1%
13,CCOC(=O)c1ccccc1-c1c2ccc(=[N+](C)C)cc-2oc2cc(N(C)C)ccc12,6.36% (active)
14,O=C(Nc1ncc(Cc2ccccc2)s1)c1ccc2c(c1)OCCCO2,34%
15,CCCCNc1cc(-c2cn[nH]c2-c2cc(C)cc(OC)c2)nc(-c2cccnc2)n1,96.7%
16,C=C1CC[C@@H]2[C@](C)(COC(C)=O)[C@H](OC(C)=O)CC[C@@]2(C)[C@@H]1CC(Nc1ccc(S(=O)(=O)NC(C)=O)cc1)C1=CCOC1=O (some centres not stated),-63.2% (active)
17,C/C=C(\C)C(=O)N[C@H]1C(O)C[C@]2(C)C3CC[C@@]4(C)C(CC[C@@H]4C(C)N(C)C)C3CCC2C1O (some centres not stated),60.4%
18,O=C(O)COc1ccc(Cl)c(Cl)c1,107%
19,NS(=O)(=O)c1ccc(C(=O)NN2C(=O)c3c(Br)c(Br)c(Br)c(Br)c3C2=O)cc1,106%
20,CS(=O)(=O)c1ccc(NC(=O)c2ccccc2)nc1,111%
21,FC(F)(F)Oc1cccc(-c2cnc3ccc(-c4ccncc4)nn23)c1,-0.133% (active)
22,Cc1ccc2c(-n3nc(C#N)c(C#N)c3N)cc(=O)[nH]c2c1,83.1%
23,CCOC(=O)c1c(C)nc2c(c1N)CC(=O)N2Cc1ccc(OC)cc1,28.4%
24,COc1cccc(CCNc2ncnc3c2ncn3Cc2nnc3c4ccccc4c(Cl)nn23)c1,24.9%
25,C=C1C(=O)O[C@H]2[C@H]1CC/C(COC(=O)c1ccc(C(=O)O)s1)=C\CC[C@@]1(C)O[C@@H]21,17.4%
